These results are taken from PubChem BioAssay AID1851 (National Center for Advancing Translational Sciences (NCATS), 2009).

Several values for one entry are separate records, joined by “and”; a condition that tells them apart may be missing. Equal values may be shown once. Among all 16,000 compounds or so, about 5,700 (36%) were called active. Inconclusive results (about 24%) are left out. Calls come from the whole dose curve; as a rule, active = well fitted curve in the direction sought with a large enough effect; inconclusive = small, poorly fitted or top-dose-only effect, or effect the other way; inactive = no such curve, though single readings can be large or run the other way. Some of the results follow. More than one record can exist for a structure, and the calls need not agree.
% is set by controls: 0 for no effect and ±100 for the full control effect.

Chain of Cytochrome P450 1A2 (Homo sapiens) (P05177 whole entry, looked up): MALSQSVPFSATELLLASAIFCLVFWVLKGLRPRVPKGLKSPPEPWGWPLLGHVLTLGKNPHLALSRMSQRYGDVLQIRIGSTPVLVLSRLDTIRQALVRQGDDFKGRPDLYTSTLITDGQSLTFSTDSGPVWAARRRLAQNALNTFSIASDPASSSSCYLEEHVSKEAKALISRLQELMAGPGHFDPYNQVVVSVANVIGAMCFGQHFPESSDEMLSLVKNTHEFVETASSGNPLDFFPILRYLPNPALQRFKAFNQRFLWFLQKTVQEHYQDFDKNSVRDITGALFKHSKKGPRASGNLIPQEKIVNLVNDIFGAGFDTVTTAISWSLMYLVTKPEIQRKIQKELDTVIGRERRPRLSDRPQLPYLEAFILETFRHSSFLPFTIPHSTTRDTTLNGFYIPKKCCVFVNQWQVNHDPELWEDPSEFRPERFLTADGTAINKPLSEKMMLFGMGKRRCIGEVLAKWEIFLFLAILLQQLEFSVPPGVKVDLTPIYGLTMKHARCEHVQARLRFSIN

The assay concerns the target Cytochrome P450 1A2 (Homo sapiens) (UniProt P05177). The assay is described as follows: Cytochrome panel assay with activity outcomes. The following applies: recombinant CYP, pro-luciferin dealkylation, luminescence, p450-cyp1a2; series mostly up to 57.1 µM.
Broadly, the AC50 is the midpoint of the concentration-response curve, whichever way the signal moves. As to `O=c1c(-c2ccccc2)nc2cncnc2n1C1CC1`, the AC50 was 2 µM (active). Consider `Cc1ccc(-n2ncc3c2ncn2nc(-c4ccco4)nc32)c(C)c1`, for which the AC50 entry is “inactive”.

On to `O=C(c1ccc(Cl)cc1)N1CCN(c2cc(=O)[nH]nc2-c2ccccc2)CC1`, for which the AC50 result is “inactive”. Still for that read-out and setting: next, `COc1ccc2[nH]cc(CCNc3cc(-c4ccccc4OC)ncn3)c2c1`: 1.58 µM (active); `Clc1ccccc1-c1nccc(-n2ccnc2)n1`: 0.158 µM (active). Consider `CC(C)OC(=O)c1cccc(C(=O)Oc2ccc(Br)cc2)n1`, for which the AC50 result was “inactive”.

Take `COc1cccc(-c2ccc3ncnc(N(C)Cc4ccco4)c3c2)c1`: the AC50 is 1.26 µM (active). Take `COc1ccc2[nH]cc(CCNc3cc(-c4ccoc4)ncn3)c2c1`: the AC50 is 0.631 µM (active). Take `O=C(O)CCC(=O)CCC(=O)c1ccccc1`: the AC50 result was “inactive”.

For `Clc1ccc2c(NCCNC3CCCCC3)ccnc2c1`, the activity, negative = inhibition was -10.2% [at 2.29 µM] (inactive). Turning to `COc1ccccc1CN1CCC2(CC1)CCN(C(=O)c1cccn1C)CC2`, the AC50 result is “inactive”. For the molecule `CC(C)OC(=O)c1nnn(-c2nonc2N)c1CSc1ccccn1`, the AC50 was 1.78 µM (active).

Take `CCCCS(=O)(=O)NC1=NCN(Cc2ccco2)CN1`: the AC50 result was “inactive”. In the case of `O=C(N/N=C1/C[C@@H](O)[C@@H](O)[C@@H]2[C@@H]3C(=O)N(Cc4ccccc4)C(=O)[C@H]3CC[C@@H]12)OCc1ccccc1`, the activity, negative = inhibition is -5.8% [at 11.4 µM] (inactive).

As to `O=C(O)[C@H](Cc1c[nH]c2ccccc12)N1C(=O)c2ccccc2C1=O`, the activity, negative = inhibition is -8.32% [at 2.29 µM] (inactive). As to `Fc1cc2nc(-c3ccncc3)[nH]c2cc1F`, the AC50 is 2 µM (active). For `CCON=C1C(C)(C)C(C)(C)C(C)(C)C1(C)C`, the activity, negative = inhibition is -12% [at 11.4 µM] (inactive).

Regarding `C=CCn1cc(/C=N\NC(=O)c2cc3c(ccc4ccccc43)o2)c2ccccc21`, the AC50 is 1 µM (active).

With `COc1ccc(NC(=O)N2CC3(CCN(C(=O)c4ccco4)CC3)C2)cc1`, the AC50 result was “inactive”.

Regarding `CC(C)(C)c1nnc(NC(=O)c2cc(-c3ccccc3)nc3ccccc23)s1`, the AC50 entry is “inactive”. On to `Cc1nc2cccc([N+](=O)[O-])c2n1CCCN(C)C`, for which the activity, negative = inhibition is -16.9% [at 11.4 µM] (inactive). Consider `Cc1cc(-c2ccc(/C=N/n3cnnc3)o2)c([N+](=O)[O-])cc1C`, for which the AC50 was 0.316 µM (active). In the case of `Cc1ccc(C(=O)Nc2nc3ccccc3n3nnnc23)cc1`, the AC50 is 2.51 µM (active).

As to `COc1ccc(-c2csc3c2[N+]2=CCC=C2C3=O)cc1`, the AC50 was 0.501 µM (active).

On to `NS(=O)(=O)c1ccc(NCc2nc3ccccc3[nH]2)cc1`, for which the activity, negative = inhibition was -18.8% [at 2.29 µM] (inactive). Regarding `CCN1C(=O)[C@H]2[C@H]3[C@H](O)[C@H](O)C/C(=N/O[C@@H](C)c4cn([C@H](CO)Cc5ccccc5)nn4)[C@@H]3CC[C@@H]2C1=O`, the activity, negative = inhibition was -6.67% [at 11.4 µM] (inactive) and -6.23% [at 11.4 µM] (inactive). As to `CCNC(=S)NNC(=O)c1cc(CC(C)C)nc2ccccc12`, the AC50 entry was “inactive”. For `COC(=O)N1CCC2(CCCN(c3ccc(-c4ccccc4)cc3)C2)CC1`, the AC50 was 20 µM (active). On to `CON1C(=O)C(=O)N(OC)C(C)(C)C1C` (stereo unspecified), for which the AC50 entry was “inactive”. On to `CSc1ccc(Cl)c(C(=O)NCCOc2cc(C)ccc2C(C)C)c1`, for which the AC50 is 2.24 µM (active). As for `COc1cccc(-c2nccc(NCc3cnc(C)cn3)n2)c1`, the AC50 was 0.501 µM (active).

For the molecule `COC(=O)[C@@]1(Cc2ccc(OC)cc2)[C@H]2c3cc(C(=O)N4CCCC4)n(CCn4cc([N+](=O)[O-])nc4C)c3C[C@H]2CN1C(=O)c1ccccc1`, the AC50 result was “inactive”. Same read-out and setting: in the case of `Cc1cccc(Oc2ncc(-c3ccc(Cl)cc3)cn2)c1C` it was 2.24 µM (active).

As for `C=C(C)[C@H]1CC=C(C)/C(=N/NC(=O)CNc2ccccc2OC)C1`, the AC50 was 15.8 µM (active). Regarding `CC(C)c1ccc2c(c1)C(c1ccc(N3CCOCC3)cc1)=NNC(c1cccs1)=N2`, the AC50 was 3.16 µM (active). For `CC(C)N(CCNC(=O)C1CCC(=O)N1Cc1ccc(F)cc1)Cc1ccccc1` (stereo unspecified), the AC50 result was “inactive”. Take `COc1ccc(-c2cc(C(F)(F)F)nc(N3CCN(C)CC3)n2)cc1OC`: the AC50 is 2.82 µM (active). Take `CC1=CC(=O)CC(C)(C)[C@]1(O)/C=C\C(C)=C\C(=O)O`: the activity, negative = inhibition was -7.1% [at 11.4 µM] (inactive). For the molecule `CS(=O)(=O)N1CCN(c2ccccc2NC(=O)c2ccc(Br)o2)CC1`, the AC50 is 14.1 µM (active). On to `CC(=O)c1cc(C#N)c(Oc2cccc(C(F)(F)F)c2)nc1C`, for which the AC50 is 1.12 µM (active).

Regarding `COc1ccc(CNc2cc(-c3ccoc3)ncn2)c(OC)c1`, the AC50 was 15.8 µM (active). Regarding `CN=c1nc(-c2ccccc2)n(-c2ccccc2)s1`, the AC50 is 5.01 µM (active). On the same count and under the same terms, in the case of `COc1ccc(/C=N/Nc2snc(SC)c2C#N)cc1OC` it was 0.708 µM (active). As for `Cc1cc2nc(C)n(CCCN)c2cc1C`, the AC50 was 12.6 µM (active). Turning to `COc1ccc(OC)c(Nc2nc(-c3cccc([N+](=O)[O-])c3)nc3ccccc23)c1`, the AC50 entry was “inactive”. For the molecule `CCOc1[nH]n(-c2ccccc2)c(=O)c1C=Nc1ccc(Cl)cc1`, the AC50 is 2 µM (active). The same measure, in the same setting: in the case of `O=C(CCNC(=O)Cn1ccc2ccccc2c1=O)NCCCN1CCN(c2ccc(F)cc2)CC1` it was “inactive”. For the molecule `C=CCSc1nnc(-c2cc3c(-c4ccccc4)nn(C)c3s2)n1C`, the AC50 was 0.282 µM (active). With `COc1ccc(OC)c2[nH]c(=O)c(CCNS(=O)(=O)c3ccccc3)cc12`, the AC50 is 12.6 µM (active). Same read-out and setting: next, `CCN(CC)CCOC(=O)C1(c2ccc([N+](=O)[O-])cc2)CCCC1`: 3.16 µM (active). On to `Cc1cc(OC(=O)c2cc(F)c(F)cc2Cl)nc(C)n1`, for which the AC50 result is “inactive”.

Consider `O=[N+]([O-])c1ccc(N2CCN(CCOc3nonc3-c3ccccc3)CC2)c(Cl)c1`, for which the AC50 result is “inactive”. Take `COCCn1c(=O)c(C)nc2cnc(Oc3ccc(OC)cc3)nc21`: the AC50 is 15.8 µM (active). Take `O=C(NCCCN1CCCC1=O)c1ccc(CNS(=O)(=O)c2ccc(F)cc2)cc1`: the AC50 result is “inactive”. Take `CC(=O)O[C@]1(C)N=NC2(CCCCC2)O1`: the activity, negative = inhibition was -9.6% [at 11.4 µM] (inactive). For `S=C(S)NCCN1CCNCC1`, the activity, negative = inhibition is -7.09% [at 11.4 µM] (inactive).

In the case of `CSC1=N/C(=C\c2ccc(C)cc2)C(=O)S1`, the AC50 is 2.82 µM (active). For the molecule `COc1ccccc1CNC(=O)C1CCN(S(=O)(=O)N2CC(C)CC(C)C2)CC1` (stereo unspecified), the AC50 entry was “inactive”. For the molecule `Cc1cc(NC(=O)CCCC(=O)OCC(F)(F)C(F)F)cc(C)c1C(=O)O`, the AC50 result is “inactive”.

In the case of `COc1cccc2c1OC[C@@H](CO)[C@H]2N(C)C(=O)Nc1ccc(Cl)cc1Cl`, the AC50 entry is “inactive”. As for `CCC1CC2CC(NC(C)=O)C1C2` (stereo unspecified), the AC50 entry is “inactive”.

For the molecule `CC(=O)NC(C)C(c1cccs1)N1CCN(c2ccccc2)CC1` (stereo unspecified), the AC50 result is “inactive”. For `Cc1cc(C)c2cc(C#N)c(NCCOC(=O)c3ccccc3C)nc2c1`, the AC50 was 1.26 µM (active).

With `CCOC(=O)COc1ccc(/C=C/[N+](=O)[O-])c(OCC(=O)OCC)c1`, the AC50 was 3.16 µM (active). Regarding `COc1ccc(N(C(=O)Cn2nnc3ccccc32)C2(C(=O)NC3CCCC3)CCCCC2)cc1`, the AC50 entry is “inactive”.

Regarding `Cc1ncc(CSC(=N)N)n1Cc1ccccc1`, the activity, negative = inhibition was -2.06% [at 11.4 µM] (inactive). Consider `CCOC(=O)N/N=C1/C[C@@H](O)[C@@H](O)[C@@H]2[C@@H]3C(=O)N(Cc4ccccc4)C(=O)[C@H]3CC[C@H]12`, for which the activity, negative = inhibition is -4.78% [at 11.4 µM] (inactive). For `C[N+](C)(C)c1ccc([C@H](N)C(=O)O)cc1`, the activity, negative = inhibition was -19.7% [at 11.4 µM] (inactive). Consider `Cc1ccc(/C(O)=C2/C(=O)C(=O)N(CCCn3ccnc3)C2c2ccccn2)cc1` (stereo unspecified), for which the AC50 entry is “inactive”.

In the case of `CCOc1cc(/C=N/O)cc(Cl)c1OC`, the AC50 is 1.41 µM (active). For the molecule `CC(=O)Nc1ccc2c(c1)OCCOCCOc1cc(NC(C)=O)ccc1OCCOCCOCCO2`, the AC50 entry was “inactive”. As for `CCc1c(O)c2c(c(O)c1C(C)=O)C(=O)c1c(cc(O)c(C(=O)O)c1C(=O)O)C2=O`, the activity, negative = inhibition was -33.1% [at 11.4 µM] (inactive).

On to `C[C@H](N=C(NC#N)Nc1ccncc1)C(C)(C)C`, for which the half-maximal activity concentration (AC50) entry is “inactive and 15.8 µM (active)”. Turning to `NC(N)=N/N=C(\c1ccc(Cl)cc1)C1CC1`, the AC50 is 0.794 µM (active). With `CC(C)(C)c1ccccc1OCCN1CCCC1`, the AC50 is 15.8 µM (active). Consider `Cc1cc(C(C)(C)C)c(OCCCN2CCOCC2)c(C(C)(C)C)c1`, for which the activity, negative = inhibition is -17.7% [at 2.29 µM] (inactive).

As to `NCC[C@H](N)C(=O)O`, the activity, negative = inhibition was -8.87% [at 2.29 µM] (inactive). `CN(C)Cc1ccccc1-c1nc(NCc2cccs2)c2ccccc2n1`: the AC50 was 1 µM (active). The same measure, in the same setting: in the case of `N#Cc1c(Cl)cccc1-n1ccnc1` it was 1 µM (active). As for `CS(=O)(=O)Nc1cccc(-c2cncnc2NCc2cccnc2)c1`, the AC50 is 15.8 µM (active). In the case of `Cc1cccn2c(=O)c(C=NCc3ccco3)c(Nc3ccc(SC(F)F)cc3)nc12`, the AC50 is 0.562 µM (active). As to `COc1cccc(Nc2ncc3nc(C)c(=O)n(C)c3n2)c1`, the AC50 was 1 µM (active). As for `Oc1c(Br)cc(Br)cc1CN(Cc1cc(Br)cc(Br)c1O)C1CCCCC1`, the AC50 is 3.16 µM (active). As for `Nc1ncnc2c1ncn2[C@H]1O[C@@H](CO)[C@@H](O)[C@H]1N`, the activity, negative = inhibition is -8.67% [at 11.4 µM] (inactive). As to `O=C(O)C[n+]1ccccc1`, the activity, negative = inhibition is -7.86% [at 11.4 µM] (inactive). Consider `CCOC(=O)N1CCN(C(=O)c2ccc(Cl)c(S(=O)(=O)N3CCOCC3)c2)CC1`, for which the AC50 is 6.31 µM (active). As to `CCCC(=O)Nc1nc2n(n1)C(c1ccccc1)CC(=O)N2` (stereo unspecified), the AC50 entry was “inactive”. Regarding `Cc1cc(C)cc(N(CC(=O)NCCSc2ccccn2)S(=O)(=O)c2ccccc2)c1`, the AC50 entry is “inactive”.

As to `CC(C)(C)NC[C@H](O)c1cc(O)cc(O)c1`, the AC50 entry was “inactive”. On to `O=C(COc1ccccc1Cl)Nc1cc(Cl)ccc1Oc1ccccc1`, for which the AC50 is 2.51 µM (active).

Consider `O[C@@](CCN1CCCCC1)(c1ccccc1)[C@@H]1C[C@H]2C=C[C@@H]1C2`, for which the activity, negative = inhibition was -9.3% [at 25.6 µM] (inactive).
